Measurements taken from PubChem BioAssay (NCATS).
Values joined by “and” are separate entries in the source; they are usually repeats but may differ in a detail not shown here. Equal entries are not always repeated. Records with an inconclusive call do not appear. Active and inactive are the calls of the source. Unless noted, calls come from the whole dose curve; as a rule, active = well fitted curve in the direction sought with a large enough effect; inconclusive = small, poorly fitted or top-dose-only effect, or another doubt; inactive = no such curve, though single readings can be large; an effect the other way counts as inactive or inconclusive.

Legend:
[1] = biological target: Mitogen-activated protein kinase 10 (Mus musculus) (UniProt Q61831); test: JNK3 AlphaScreen Assay (AID 530; active = well fitted curve in either direction with a large enough effect, not every such curve was filed as active;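 note: kinase came from lysate of stimulated human HepG2 cells; signal reports phosphorylation of biotinylated GST-cJun 1-79 at Ser73 with 10 µM ATP; % is set by controls: 0 for no effect and ±100 for the full control effect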)
Method in brief: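 Biotinylated GST-cJun(1-79) served as substrate for JNK3 in HepG2 lysates stimulated with IL-1beta and TNF-alpha. ATP was 10 uM final, pH 7.6. Ser73 phosphorylation was quantified by AlphaScreen (680 nm excitation).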

[2] = biological target: 3',5'-cyclic-AMP phosphodiesterase 4B (Homo sapiens) (UniProt Q07343); test: qHTS Assay for Inhibitors of PDE-IV (AID 607; active = well fitted activation curve with a large enough effect in the main read-out, with a control signal flat, not every such curve was filed as active; note: % of control where 0% means no effect)
Method in brief: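 Live HEK293 cells with a modified cyclic nucleotide-gated (CNG) channel report intracellular cAMP via membrane-potential dye fluorescence (ex 535/em 590 nm). Endogenous PDE-IV was targeted. Compounds were tested at up to 22.9 uM final; RO 20-1724 100 uM served as control.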

[3] = biological target: Glucocorticoid receptor (Homo sapiens) (UniProt P04150); test: GR-EFC Redistribution (AID 451; calls by dose curve; note: potency is the fitted concentration of half-maximal effect); conditions: CHO-K1 GR-EFC translocation, beta-gal luminescence, 2 h
Method in brief: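 CHO-K1 cells stably expressing nuclear-localized β-gal enzyme acceptor and GR fused C-terminally to the enzyme donor fragment; ligand-driven nuclear translocation restores β-gal by complementation. Compounds titrated up to 46 uM final, 2 h at 37 °C; luminescence read.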

[4] = Cell Viability - N2a (AID 540); conditions: N2a mouse neuroblastoma cell viability; activity change, negative = cytotoxicity: at 92.2 µM (top of the series);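 note: cells exposed to compound for 40 h at 37 °C; nearly all actives have a fitted effect of over 45% in size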; note: potency is the fitted concentration of half-maximal effect;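 for activity change, negative = cytotoxicity: plate controls were DMSO alone for no effect and tamoxifen control for full effect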
Method in brief: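 In this qHTS cytotoxicity screen, ATP-dependent luciferase luminescence reports viable N2a cells after a 40 hr compound exposure in complete culture medium. Potencies are AC50 values from standard Hill equation fits.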

[5] = Cell Viability - HUV-EC-C (AID 542);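 note: cells exposed to compound for 40 hours; nearly all actives have a fitted effect of over 35% in size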; note: potency is the fitted concentration of half-maximal effect; for activity change, negative = cytotoxicity: % is set by controls: 0 for no effect and ±100 for the full control effect
Method in brief: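 Concentration-dependent ATP loss in HUV-EC-C cells is the measure. Exposure lasts 40 hr at 37 °C; luminescence follows CellTiter-Glo addition, and Hill fits give AC50.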

[6] = Cell Viability - H-4-II-E (AID 543);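 note: cells exposed to compound for 40 hours; nearly all actives have a fitted effect of over 35% in size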; note: potency is the fitted concentration of half-maximal effect
Method in brief: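 AC50 from Hill-modelled qHTS concentration-response curves. H-4-II-E rat hepatoma cells in complete medium, 40 hr exposure at 37 °C, viability by CellTiter-Glo ATP luminescence.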

[7] = Cell Viability - Renal Proximal Tubule (AID 545); conditions: renal proximal tubule cells viability, primary cells of rat origin; activity change, negative = cytotoxicity: at 91.7 µM (top of the series);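 note: cells exposed to compound for 40 hours; nearly all actives have a fitted effect of over 40% in size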; note: potency is the fitted concentration of half-maximal effect;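 for activity change, negative = cytotoxicity: 0% = DMSO only and -100% = 100 µM tamoxifen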
Method in brief: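 Primary rat renal proximal tubule cells (1000/well) were treated with compounds for 40 hr at 37 °C in complete medium. Intracellular ATP was measured by CellTiter-Glo luminescence, and AC50 values came from Hill-equation fits of concentration-response data.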

[8] = Cell Viability - Mesenchymal (AID 546); conditions: mesenchymal cells viability, qHTS; activity change, negative = cytotoxicity: at 91.7 µM (top of the series);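 note: cells exposed to compound for 40 hours before reading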; note: potency is the fitted concentration of half-maximal effect;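 for activity change, negative = cytotoxicity: 0% = DMSO only and -100% = 100 µM tamoxifen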
Method in brief: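 In this qHTS cytotoxicity format, glomerulus-derived human mesenchymal kidney cells received compound for 40 hr, then luciferase-based ATP quantitation. Concentration-response data were fitted with the Hill equation.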

[9] = Cellular Toxicity (caspase-3) HepG2 (AID 654);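 note: cells exposed to compound for 16 hours before reading; 0% = DMSO alone and 100% = caspase signal from 100 µM tamoxifen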
Method in brief: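 Concentration-response AC50 values reflect caspase-3/7 induction in HepG2 cells after 16 hours of compound exposure, quantified by luminescence from liberated aminoluciferin and referenced to 100 uM tamoxifen as full stimulation.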

[10] = Cellular Toxicity (caspase-3) Jurkat (AID 655);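 note: cells exposed to compound for 16 h at 37 °C before reading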
Method in brief: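 Jurkat cells (5000/well) in complete medium were treated with compounds for 16 hr at 37 °C, then Caspase-Glo 3/7 luminescence was read after 20 min at room temperature. Data normalized to DMSO (basal) and 100 uM tamoxifen (100%); AC50 from Hill fit.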

[11] = Cellular Toxicity (caspase-3) HUV-EC-C (AID 656);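 note: 0% = DMSO basal and 100% = 100 µM tamoxifen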
Method in brief: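 HUV-EC-C endothelial cells, 1000/well, were pre-incubated 5 hr at 37°C, then exposed to compounds for 16 hr at 37°C. Caspase-Glo 3/7 luminescence was read after 20 min at room temperature. AC50 came from Hill fits, normalized to DMSO and 100 uM tamoxifen.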

[12] = Cellular Toxicity (caspase-3) SHSY5Y (AID 657)
Method in brief: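 SH-SY5Y human neuroblastoma cells (1500/well) were treated with compounds for 16 h at 37 °C, then Caspase-Glo 3/7 luminescence was read after 1 h at room temperature. Data normalized to DMSO and 10 uM staurosporine; AC50 from Hill fits.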

[13] = Cellular Toxicity (caspase-3) BJ (AID 658);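 note: 0% = DMSO basal and 100% = 10 µM staurosporine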
Method in brief: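 Plated BJ cells (1000/well) rested 5 hr, received compound for 16 hr at 37 °C, then Caspase-Glo 3/7 reagent for 1 hr at room temperature before luminescence reading.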

[14] = Cellular Toxicity (caspase-3) MRC-5 (AID 659);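 note: 0% = DMSO basal and 100% = 10 µM staurosporine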
Method in brief: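 Apoptosis readout in MRC-5 cells: luciferase light generated after caspase 3/7 cleaves a peptide-aminoluciferin substrate, measured post 16 hr compound incubation at 37 °C.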

[15] = Cellular Toxicity (caspase-3) Mesangial (AID 660);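 note: combined caspase 3 and 7 activity read by Caspase-Glo luminescence; cells exposed to compound for 16 h before the caspase read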
Method in brief: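 AC50 values come from Hill-equation fits of caspase 3/7 activation, measured as Caspase-Glo luminescence in human glomerular mesangial cells exposed to compound for 16 h at 37 °C; 100% set by 100 uM tamoxifen.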

[16] = Cellular Toxicity (caspase-3) SK-N-SH (AID 661);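 note: 0% = DMSO basal and 100% = 10 µM staurosporine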
Method in brief: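 Apoptosis readout in SK-N-SH neuroblastoma: Caspase-Glo 3/7 luminescence following 16 hr treatment in complete culture medium. Normalization used DMSO and 10 uM staurosporine controls.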

[17] = Cellular Toxicity (caspase-3) H-4-II-E (AID 663); conditions: Potency: caspase-3 activation;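 note: cells exposed to compound for 16 hr before readout; 0% = DMSO basal and 100% = 100 µM tamoxifen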
Method in brief: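 Caspase 3/7 activation measured in H-4-II-E cells in complete culture medium after 16 hr treatment at 37 °C, using luciferase-coupled substrate readout; AC50 values come from Hill-equation fits of normalized concentration-response data.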

[18] = Cellular Toxicity (caspase-3) Hek293 (AID 664);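 note: cells exposed to compound for 16 h at 37 °C before readout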
Method in brief: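 Apoptosis readout: Caspase-Glo 3/7 signal in human HEK293 cells following 16-hour compound incubation. Responses scaled between DMSO baseline and 100 uM tamoxifen.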

[19] = Cell Viability - NIH 3T3 (AID 541); conditions: NIH 3T3 cell viability, qHTS; activity change, negative = cytotoxicity: at 92.2 µM (top of the series);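 note: cells exposed to compound for 40 hours; nearly all actives have a fitted effect of over 25% in size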; note: potency is the fitted concentration of half-maximal effect;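 for activity change, negative = cytotoxicity: plate controls were DMSO alone for no effect and tamoxifen positive control for full effect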
Method in brief: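 In this cytotoxicity screen, acute toxicity is scored as an ATP drop measured by CellTiter-Glo in NIH 3T3 fibroblasts following a 40 hr, 37 °C incubation with compound.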

[20] = Cell Viability - SH-SY5Y (AID 544); conditions: SH-SY5Y neuroblastoma cell viability; viability change, negative = cytotoxic: at 92.2 µM (top of the series);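 note: cells exposed to compound for 40 hours; nearly all actives have a fitted effect of over 55% in size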; note: potency is the fitted concentration of half-maximal effect;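 for viability change, negative = cytotoxic: 0% = DMSO alone and -100% = 100 µM tamoxifen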
Method in brief: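 Quantitative HTS in SH-SY5Y neuroblastoma cells, 40 hr treatment at 37 °C, ATP content by luciferase luminescence; AC50 from Hill fits.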

Chain of Glucocorticoid receptor (Homo sapiens) (P04150 whole entry, looked up, the tested form may be a part): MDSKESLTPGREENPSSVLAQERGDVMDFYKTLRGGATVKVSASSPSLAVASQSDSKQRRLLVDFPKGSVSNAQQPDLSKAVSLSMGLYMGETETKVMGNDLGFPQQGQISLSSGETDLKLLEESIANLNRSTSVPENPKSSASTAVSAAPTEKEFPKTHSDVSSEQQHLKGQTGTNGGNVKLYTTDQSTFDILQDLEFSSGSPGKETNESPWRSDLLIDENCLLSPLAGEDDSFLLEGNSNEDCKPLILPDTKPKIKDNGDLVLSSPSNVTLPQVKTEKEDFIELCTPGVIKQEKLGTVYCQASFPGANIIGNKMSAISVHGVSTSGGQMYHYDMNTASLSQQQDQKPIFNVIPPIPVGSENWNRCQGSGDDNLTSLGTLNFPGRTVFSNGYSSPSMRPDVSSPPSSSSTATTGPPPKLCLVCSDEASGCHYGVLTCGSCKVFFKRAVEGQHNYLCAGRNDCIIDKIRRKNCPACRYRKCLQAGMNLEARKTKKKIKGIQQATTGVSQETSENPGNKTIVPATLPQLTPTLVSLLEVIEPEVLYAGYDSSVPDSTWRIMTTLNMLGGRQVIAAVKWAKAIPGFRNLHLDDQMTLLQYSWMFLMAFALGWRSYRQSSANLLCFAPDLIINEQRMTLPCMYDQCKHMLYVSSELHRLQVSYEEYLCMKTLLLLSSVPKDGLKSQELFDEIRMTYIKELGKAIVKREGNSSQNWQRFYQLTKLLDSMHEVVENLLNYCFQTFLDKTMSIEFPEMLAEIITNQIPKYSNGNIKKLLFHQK
Chain of 3',5'-cyclic-AMP phosphodiesterase 4B (Homo sapiens) (Q07343 whole entry, looked up): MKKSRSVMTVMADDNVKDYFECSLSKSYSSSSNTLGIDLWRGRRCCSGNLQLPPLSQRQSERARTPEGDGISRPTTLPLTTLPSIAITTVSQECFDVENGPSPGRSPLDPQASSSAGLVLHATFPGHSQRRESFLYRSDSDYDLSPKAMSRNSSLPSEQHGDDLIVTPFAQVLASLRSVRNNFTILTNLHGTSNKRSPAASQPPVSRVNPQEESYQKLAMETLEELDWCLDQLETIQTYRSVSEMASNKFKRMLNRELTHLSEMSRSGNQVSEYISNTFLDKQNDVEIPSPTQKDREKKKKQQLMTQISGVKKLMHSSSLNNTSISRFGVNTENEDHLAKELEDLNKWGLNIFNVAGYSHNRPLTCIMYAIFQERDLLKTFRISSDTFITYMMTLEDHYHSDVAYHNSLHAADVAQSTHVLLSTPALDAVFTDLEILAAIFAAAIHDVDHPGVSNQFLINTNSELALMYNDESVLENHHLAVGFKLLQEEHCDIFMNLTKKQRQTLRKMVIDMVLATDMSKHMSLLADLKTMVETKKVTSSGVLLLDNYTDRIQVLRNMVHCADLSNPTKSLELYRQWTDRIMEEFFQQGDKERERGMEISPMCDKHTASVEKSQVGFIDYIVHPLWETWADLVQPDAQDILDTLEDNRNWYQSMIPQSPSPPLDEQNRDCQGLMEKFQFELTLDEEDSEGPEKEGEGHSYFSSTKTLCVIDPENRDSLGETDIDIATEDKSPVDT

C[C@@H](C1=C(CCN(C)C)Cc2ccccc21)c1ccccn1
inactive: outcome [1]

Cc1ncc(CO)c(CO)c1O
inactive: outcome [1] | outcome [2]

CN(C)c1cc2c(Nc3ccc4c(cnn4Cc4ccccc4)c3)ncnc2cn1
inactive: Potency [3] > 46 µM | outcome [1] | outcome [2]

Nc1cccc2c(N)cccc12
inactive: outcome [1] | Potency [4] | Potency [5] | Potency [6] | Potency [7] | Potency [8] | outcome [9] | Potency [10] | outcome [11] | Potency [12] | outcome [13] | outcome [14] | outcome [15] | outcome [16] | Potency [17] | outcome [18]

C[N+](C)(C)CCO
inactive: outcome [1] | outcome [2]

O=C(CCCCC(=O)Nc1c(I)cc(I)c(C(=O)O)c1I)Nc1c(I)cc(I)c(C(=O)O)c1I
inactive: Potency [3] > 20.6 µM | outcome [1] | outcome [2]

CC(C)C(C)(C)C(C)(C)C(C)(C)S
inactive: outcome [1] | Potency [4] | activity change, negative = cytotoxicity [19] -18.6% | Potency [5] | Potency [6] | Potency [20] | Potency [7] | Potency [8] | outcome [9] | Potency [10] | outcome [11] | Potency [12] | outcome [13] | outcome [14] | outcome [15] | outcome [16] | Potency [17] | outcome [18]

Cn1cnc2c(NCc3ccccc3)nc(NCCO)nc21
inactive: Potency [3] > 46 µM | outcome [2]

CCCC(=O)c1cc(O)c(O)cc1O
inactive: outcome [1] | Potency [5] | Potency [6] | Potency [7] | outcome [9] | Potency [10] | outcome [11] | Potency [12] | outcome [13] | outcome [14] | outcome [15] | outcome [16] | Potency [17] | outcome [18]
active: viability change, negative = cytotoxic [20] -93.1%

CCCCC(CC)COC(=O)c1ccccc1C(=O)O (centres undefined)
inactive: outcome [1] | Potency [4] | activity change, negative = cytotoxicity [19] 10.8% | Potency [5] | Potency [6] | Potency [20] | Potency [7] | Potency [8] | outcome [9] | Potency [10] | outcome [11] | Potency [12] | outcome [13] | outcome [14] | outcome [15] | outcome [16] | Potency [17] | outcome [18]

CCCCCCCCCCCCCCCC[n+]1ccccc1
inactive: outcome [1] | outcome [11] | Potency [12] | outcome [15] | outcome [18]
active: Potency [4] 0.398 µM | Potency [19] 25.1 µM | Potency [6] 3.98 µM | Potency [20] 25.1 µM | Potency [7] 31.6 µM | Potency [8] 31.6 µM

O=C(O)/C=C(\CC(=O)O)C(=O)O
inactive: activity change, negative = inhibition [1] 4.55% [at 11.4 µM] | outcome [2]

O=C1NC(c2cccc([N+](=O)[O-])c2)=CCN1c1ccccc1O
inactive: Potency [3] > 46 µM | outcome [1] | outcome [2]

Nc1ccc(O)cc1
inactive: outcome [1] | outcome [9] | Potency [10] | outcome [11] | outcome [13] | outcome [14] | outcome [15] | outcome [16] | outcome [18]
active: Potency [4] 31.6 µM | activity change, negative = cytotoxicity [19] -133% | Potency [5] 31.6 µM | Potency [6] 39.8 µM | Potency [20] 25.1 µM | Potency [7] 25.1 µM | Potency [8] 31.6 µM

CN(C(=O)C(Cl)Cl)c1ccc(OC(=O)c2ccco2)cc1
inactive: Potency [3] > 20.6 µM | outcome [1] | outcome [2]

CC(=O)OC/C=C(C)/C=C/C=C(C)/C=C/C1=C(C)CCCC1(C)C
active: activity change, negative = cytotoxicity [19] -114% | viability change, negative = cytotoxic [20] -99.5%
inactive: outcome [1] | Potency [4] | Potency [5] | Potency [8] | outcome [9] | Potency [10] | outcome [11] | Potency [12] | outcome [13] | outcome [14] | outcome [15] | outcome [16] | Potency [17]

Oc1ccccc1
inactive: outcome [1] | Potency [4] | activity change, negative = cytotoxicity [19] -17.5% | Potency [5] | Potency [6] | Potency [20] | Potency [7] | Potency [8] | outcome [9] | Potency [10] | outcome [11] | Potency [12] | outcome [13] | outcome [14] | outcome [15] | outcome [16] | Potency [17] | outcome [18]

COc1cc(C=O)ccc1O
inactive: outcome [1] | Potency [4] | activity change, negative = cytotoxicity [19] -22.1% | Potency [5] | Potency [6] | Potency [20] | Potency [7] | Potency [8] | outcome [9] | Potency [10] | outcome [11] | Potency [12] | outcome [13] | outcome [14] | outcome [15] | outcome [16] | Potency [17] | outcome [18]

Clc1ccc2c(c1)N=C(N1CCNCC1)c1ccccc1N2
inactive: Potency [3] > 46 µM | outcome [1] | outcome [2]

Cc1ccc(O)cc1
inactive: Potency [4] | activity change, negative = cytotoxicity [19] -11.4% | Potency [5] | Potency [6] | Potency [20] | Potency [7] | Potency [8] | outcome [9] | Potency [10] | outcome [11] | Potency [12] | outcome [13] | outcome [14] | outcome [15] | outcome [16] | Potency [17] | outcome [18]

NC(N)=NCCCCN=C(N)N
inactive: Potency [3] > 46 µM and > 20.6 µM | outcome [1] | outcome [2]
